In PubChem BioAssay (NCATS):
Inconclusive results are not listed. Unmarked numbers belong to inactive results. Active and inactive are the calls of the source. Calls come from the whole dose curve; as a rule, active = well fitted inhibition curve with a large enough effect; inconclusive = small, poorly fitted or top-dose-only effect; inactive = flat fitted curve, though single readings scatter.

These compounds were tested on Zika virus NS2B-NS3 protease (assay: Primary screen GU AMC qHTS for Zika virus inhibitors (AID 1347154; note: nearly all actives have a fitted effect of over 70% in size;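 for activity change, negative = inhibition: 0% = no-inhibitor control and -100% = no-enzyme control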)). Details: Zika NS2B-NS3 unlinked protease, AMC fluorogenic substrate; series mostly up to 54.1 µM; activity change, negative = inhibition: at the top concentration.
Procedure, shortened: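 Unlinked Zika NS2B hydrophilic domain/NS3 protease domain noncovalent complex (25 nM final) in 10 mM Tris-HCl pH 8.0, 0.01% Tween 20, with AMC peptide substrate. Fluorescence (ex 340, em 450 nm) change over 15 min, room temperature; percent inhibition fitted to 4-parameter Hill equation.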
Potency is the fitted concentration of half-maximal effect.

Compound	activity change, negative = inhibition	Potency
C1=C2CCCN[C@H]2[C@@H]2C[C@H]1[C@@H]1CCCCN1C2	10.5%	
CC(C)(O)C(=O)Nc1ccc([N+](=O)[O-])c(C(F)(F)F)c1	6.95%	
O=S(=O)(O)C(F)(F)C(F)(F)C(F)(F)C(F)(F)F	1.57% [at 104 µM]	
CCN1C[C@]2(OC(=O)c3ccccc3NC(C)=O)CC[C@H](OC)[C@@]34[C@H]5CC6[C@@H](OC)C[C@](O)(C(C[C@@H]23)[C@@H]14)[C@@]5(O)[C@@H]6OC	-15.9%	
COCC1(CO)C(=O)C2CCN1CC2 (centres undefined)	7.13%	
CCOC(=O)c1c(C(C#N)=CN)c2ccc(Cl)c(Cl)c2n1C	5.22%	
COc1cccc2c1[C@]13CCN(CC4CC4)[C@H](C2)[C@]1(OC)CCC(=O)C3	15.1%	
CN(C)NC(=O)CCC(=O)O	2.15%	
Nc1ccc(Cl)cc1	-3.17% [at 104 µM]	
COC(=O)c1cncn1C(C)c1ccccc1 (centres undefined)	-2.58%	
O=C(O)C(Cl)Cl		inactive
CC(=CCCC1=CCC(C2=CC(=O)OC2O)OC1O)CCC1=C(C)CCCC1(C)C (centres undefined)	-3.81%	
C[C@]12CC[C@H](O)CC1=CC[C@H]1[C@H]3CCC(=O)[C@@]3(C)CC[C@@H]12	1.11%	
Clc1ccccc1C(c1ccccc1)(c1ccccc1)n1cccn1	6.9%	
CC(O)CN1CCN(CC(=O)[O-])CCN(CC(=O)[O-])CCN(CC(=O)[O-])CC1.[Gd+3] (centres undefined)	-1.53%	
O=C(Nc1ccccc1-c1ccc(Cl)cc1)c1cccnc1Cl	-2.22% [at 104 µM]	
O=c1cccc2n1CC1CNC[C@H]2C1		inactive
COc1ccc(CC2NCCc3cc(OC)c(OC)cc32)cc1OC (centres undefined)	6.16%	
c1cc2ccc3cccc4ccc(c1)c2c34		17.3 µM (active)
